The source of these data is PubChem BioAssay.

What is called inhibition is the drop in the measured response relative to a control, in per cent.

Experiment [1] can be described thus: stimulators of nuclear beta-catenin in C2C12, primary screen, imaging, WNT3A-conditioned medium, mouse C2C12, NPC library (AID 1117326; in the data active = nuclear beta-catenin stimulation mostly above about 4.2%, no sharp cut-off; inactive = mostly below about 10%). The note with it: stronger effect = higher value.
A short description of experiment [2]: stimulators of insulin release from INS-1E, primary screen, cell-based, 5 mM glucose, NPC library (AID 1117329;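 active = compound raises insulin release from rat beta cells at 5 mM glucose, no numeric limit stated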). The conditions noted are these: rat INS-1E insulin secretion, at 10 µM, stronger effect = higher value.
Experiment [3] can be described thus: growth inhibition of GSK3B-pretreated HCT116 cells – cell-based, CellTiter-Glo, 0.2 to 20 µM (AID 1117336;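 active = compounds lowering colon cancer cell viability after pretreatment blocking the GSK3B kinase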). The conditions noted are these: HCT116 viability after GSK3B inhibitor, at 20 µM, stronger effect = higher value. (In general: ATP-based viability assays read luminescence as a measure of living cells.)
A short description of experiment [4]: inhibition of endothelial tube formation, primary screen, imaging, VEGF stimulated, CD31 staining, tube area, NPC library (AID 1117340;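 active = compound that reduces growth-factor-driven endothelial tube area in a mixed cell culture, no cutoff stated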). The note with it: VEGF-stimulated ADSC/ECFC co-culture, at 10 µM, stronger effect = higher value.
The nature of experiment [5]: glucagon-like peptide 1 release enhancers, primary assay, NCI-H716 cell line, NPC library (AID 1117341;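 active = compound raises GLP1 secretion from the human gut endocrine cells, with no numeric limit stated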). The conditions noted are these: NCI-H716 cells, at 10 µM, stronger effect = higher value.
Experiment [6] can be described thus: HCT116 colon cancer cell growth inhibition, primary screen, CellTiter-Glo luminescence, NPC library (AID 1117342). The note with it: at 20 µM (top of the series).
Experiment [7] can be described thus: CellTiter-Glo luminescent readout of SW480 viability loss, NPC library primary (AID 1117343;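 active = compounds that lower viability of the colon cancer cells in the luminescence readout, with no numeric limit stated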). The note with it: CellTiter-Glo luminescence; at 20 µM (top of the series).
The nature of experiment [8]: decreased DLD-1 cellular survival, CellTiter-Glo luminescent readout, NPC compound collection, primary HTS (AID 1117346;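 active = compounds that lower survival of DLD-1 colon cancer cells in the luminescence readout, no cutoff given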). The conditions noted are these: DLD-1 viability, CellTiter-Glo luminescence; at 20 µM (top of the series).
Experiment [9] deals with 6-phosphogluconate dehydrogenase, decarboxylating (Homo sapiens) (UniProt P52209). Nature of the experiment: 6PGD enzyme inhibitors, primary screen, biochemical, human, recombinant enzyme, NADPH absorbance (AID 1159550;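 active = at least 20% inhibition of 6-phosphogluconate dehydrogenase activity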). The conditions noted are these: recombinant 6PGD, NADPH absorbance 341 nm; at 10 µM; stronger effect = higher value.
Sequence of 6-phosphogluconate dehydrogenase, decarboxylating (Homo sapiens) (P52209 whole entry, looked up): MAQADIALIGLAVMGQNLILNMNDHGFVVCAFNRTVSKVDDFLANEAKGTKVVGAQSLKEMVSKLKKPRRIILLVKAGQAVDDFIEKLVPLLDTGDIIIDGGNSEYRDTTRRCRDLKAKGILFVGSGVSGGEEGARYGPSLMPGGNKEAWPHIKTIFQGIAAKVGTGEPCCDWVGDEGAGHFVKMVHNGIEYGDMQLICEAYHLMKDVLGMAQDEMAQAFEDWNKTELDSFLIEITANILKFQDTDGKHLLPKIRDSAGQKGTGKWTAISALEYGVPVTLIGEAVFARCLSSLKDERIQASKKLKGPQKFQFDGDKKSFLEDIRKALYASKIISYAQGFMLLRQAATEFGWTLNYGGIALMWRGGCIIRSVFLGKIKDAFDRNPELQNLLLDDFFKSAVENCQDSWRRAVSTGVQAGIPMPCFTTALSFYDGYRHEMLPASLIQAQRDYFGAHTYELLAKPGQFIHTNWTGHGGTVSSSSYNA
A short description of experiment [10]: differential killing of epithelial or mesenchymal cells, primary screen, imaging, PC-3E GFP, TEM4-18 mCherry, co-culture (AID 1345086;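 active = compounds killing one labelled cell type while sparing the other, by normalised counts and ratio limits, not self-fluorescent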;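 for all read-outs here: cells exposed to compound for 72 h before imaging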;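 for red/green cell ratio (normalised): normalised mesenchymal count divided by normalised epithelial count so high means epithelial killing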). The note with it: imaging cell counts, at 1 µM; for red/green cell ratio (normalised): actives lie on both sides, counts scaled to control wells, 1 = unselective.
Experiment [11] is described as follows: sensitizers of A549 cells to miR-34 induction, primary screen, imaging, A549 dox-inducible miR-34, nuclei and caspase counts (AID 1347080;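 active = compounds whose cell count with miR-34 switched on is under 0.7 times the count with it off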). The note with it: A549 miR-34 inducible, Hoechst nuclei count, 48 h.
Experiment [12] can be described thus: survival rescue of mitochondrial mutant cells in low glucose, primary screen, MELAS cybrids, Rieske KO mouse fibroblasts, CellTiter-Glo (AID 1508586;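 active = mean z-score across replicates of 1.96 or higher in either the MELAS or the Rieske mutant cell line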;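 note: z relative to plate mean and SD of compound and empty wells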).
The target in experiment [13] is NAD(+) hydrolase SARM1 (Homo sapiens) (UniProt Q6SZW1). Kind of experiment: SARM1 TIR NADase inhibitors, cell lysate, NAD-Glo luminescence (AID 1508614;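 active = compound whose remaining NAD level is above about 45 nM, limit read from the data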;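 note: higher remaining NAD means stronger inhibition of SARM1 NADase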). The note with it: SAM-TIR HEK293T lysate NADase, at 1 µM, stronger effect = higher value.
Sequence of NAD(+) hydrolase SARM1 (Homo sapiens) (Q6SZW1 whole entry, looked up, the tested form may be a part): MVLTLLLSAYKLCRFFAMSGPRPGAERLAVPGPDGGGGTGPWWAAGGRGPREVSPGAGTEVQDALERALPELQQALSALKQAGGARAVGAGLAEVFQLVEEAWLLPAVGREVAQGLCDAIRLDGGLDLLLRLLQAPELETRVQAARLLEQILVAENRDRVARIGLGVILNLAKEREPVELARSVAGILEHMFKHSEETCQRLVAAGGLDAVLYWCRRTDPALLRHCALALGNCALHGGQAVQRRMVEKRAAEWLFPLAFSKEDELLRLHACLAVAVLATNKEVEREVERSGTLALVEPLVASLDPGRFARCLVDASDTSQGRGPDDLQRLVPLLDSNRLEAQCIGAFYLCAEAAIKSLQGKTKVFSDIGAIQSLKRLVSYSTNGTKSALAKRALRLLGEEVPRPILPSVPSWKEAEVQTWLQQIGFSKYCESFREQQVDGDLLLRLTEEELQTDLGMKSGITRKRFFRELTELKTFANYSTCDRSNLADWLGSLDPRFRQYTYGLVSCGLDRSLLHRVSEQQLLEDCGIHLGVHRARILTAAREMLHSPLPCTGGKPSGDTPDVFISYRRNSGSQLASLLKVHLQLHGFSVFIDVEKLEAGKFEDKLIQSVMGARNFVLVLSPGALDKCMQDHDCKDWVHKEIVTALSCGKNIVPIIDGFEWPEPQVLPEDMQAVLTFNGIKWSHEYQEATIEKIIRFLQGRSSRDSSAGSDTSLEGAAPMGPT
The target of experiment [14] is Mitogen-activated protein kinase 7 (Homo sapiens) (UniProt Q13164). Nature of the experiment: ERK5 transactivation activators in reporter cells, primary screen, cell-based, HTS (AID 1508626;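 active = luciferase signal above three times the same-plate solvent-only control wells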;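 note: luciferase driven by Gal4-ERK5 fusion binding five Gal4 sites before minimal TATA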). The note with it: HeLa Gal4-ERK5 transactivation, 18 h, at 5 µM, stronger effect = higher value.
Sequence of Mitogen-activated protein kinase 7 (Homo sapiens) (Q13164 whole entry, looked up, the tested form may be a part): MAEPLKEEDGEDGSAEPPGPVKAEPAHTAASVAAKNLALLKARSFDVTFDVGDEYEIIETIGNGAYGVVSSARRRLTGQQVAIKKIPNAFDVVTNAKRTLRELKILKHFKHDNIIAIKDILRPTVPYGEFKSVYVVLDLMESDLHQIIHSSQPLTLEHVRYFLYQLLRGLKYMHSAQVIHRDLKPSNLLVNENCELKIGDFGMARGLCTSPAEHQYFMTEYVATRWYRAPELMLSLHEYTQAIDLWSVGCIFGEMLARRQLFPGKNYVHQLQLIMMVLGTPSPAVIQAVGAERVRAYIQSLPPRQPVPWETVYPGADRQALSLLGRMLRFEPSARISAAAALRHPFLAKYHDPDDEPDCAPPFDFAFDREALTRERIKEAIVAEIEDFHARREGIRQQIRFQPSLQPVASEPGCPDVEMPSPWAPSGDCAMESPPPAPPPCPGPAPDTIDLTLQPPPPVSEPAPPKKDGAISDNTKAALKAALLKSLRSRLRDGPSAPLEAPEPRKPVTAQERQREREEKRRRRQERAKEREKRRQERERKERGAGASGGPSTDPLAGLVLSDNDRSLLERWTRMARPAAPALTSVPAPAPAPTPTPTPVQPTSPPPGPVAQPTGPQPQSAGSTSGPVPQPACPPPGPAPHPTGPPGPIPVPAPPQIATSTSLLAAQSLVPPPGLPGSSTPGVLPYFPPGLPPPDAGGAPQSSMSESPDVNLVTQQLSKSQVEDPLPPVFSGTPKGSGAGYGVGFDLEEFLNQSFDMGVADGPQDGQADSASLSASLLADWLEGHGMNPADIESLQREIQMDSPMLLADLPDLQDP
A short description of experiment [15]: modulation of C. elegans fzo-1 (AID 1259413; call rule not given here;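 note: fzo-1 mutant C. elegans worms in liquid wells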). The note with it: C. elegans fzo-1 modulator screen, mean read-out; stronger effect = higher value.
The test system of experiment [16] is F380Y. Nature of the experiment: modulators of BK channel variants, profiling panel, selectivity assay, cell-based, U2OS BacMam, thallium flux, beta subunits (AID 1259406;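 active = thallium flux through the channel raised or lowered by more than 3 SD from vehicle-only wells, actives on both sides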;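 note: initial slope of Thallos dye fluorescence rise after thallium is added; log ratio against the mean of 0.3% DMSO vehicle wells on the same plate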). The conditions noted are these: at 30 µM.
Experiment [17] concerns F380Y/beta1. Described as above. The note with it: at 30 µM.
Experiment [18] has as its system F380Y/beta2Delta. The experiment is described as above. The conditions noted are these: at 30 µM.
Setting [19] is: measured here: epithelial PC-3E GFP cell survival.
Where [20] appears, read: measured here: mesenchymal TEM4-18 mCherry cell survival.
The mark [21] stands for this setting: MELAS cybrid survival, CellTiter-Glo 48 h, stronger effect = higher value.
Where [22] appears, read: Rieske KO mouse fibroblast survival, CellTiter-Glo 72 h.

Values joined by “and” are separate entries in the source; they are usually repeats but may differ in a detail not shown here. Equal entries are not always repeated. Active and inactive are the calls of the source.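 Rule for the calls, unless noted: active = compounds that lower survival of HCT116 colon cancer cells in the luminescence readout, no numeric limit stated; inactive = the rest.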

As to `CCN(CCO)CCCC(C)Nc1ccnc2cc(Cl)ccc12` (configuration not stated), the nuclear beta-catenin stimulation was 3.8% (inactive) in experiment [1] (at 10 µM) and 4.2% in experiment [1] (stimulation, at 2 µM). In experiment [2], the insulin secretion stimulation is 1.6% (inactive). For the same compound, the viability decrease in experiment [3] is 18.3% (inactive). Besides, in experiment [4], the tube area decrease was 22.5% (inactive). For the same compound, the GLP1 secretion stimulation in [5] is 4.3% (inactive). The inhibition of viability in experiment [6] was 8.93% (inactive). For the same compound, the viability decrease (inhibition) is -0.9% (inactive) in experiment [7] and -7.1% (inactive) in experiment [8]. Besides, the inhibition in experiment [9] was 13.2% (inactive). Moreover, the red/green cell ratio (normalised) in experiment [10] is 0.76 (inactive). The normalised cell number amounted to 1.45 in experiment [10] (setting [19]) and 1.1 in [10] (setting [20]). The fold change in experiment [11] (stronger effect = lower value, cell number ratio, induced over uninduced) was 0.835 (inactive); in experiment [11] (measured here: relative caspase fold change +Dox/-Dox), 5.27. In addition, the cell count in experiment [11] (measured here: total cells with miR-34 induction, stronger effect = lower value) amounted to 11300; in experiment [11] (measured here: total cells without miR-34 induction), 13500. For the same compound, the results for the z-score in [12] (setting [21]) and in experiment [12] (setting [22]) were -0.0994 (inactive) and 0.0866, respectively. In addition, the remaining NAD in experiment [13] is 10 nM (inactive). Besides, the luciferase signal in [14] was 96 AU (inactive).
For the compound `Nc1c(I)cc(I)c(C(=O)N(CCC(=O)O)c2ccccc2)c1I`, the nuclear beta-catenin stimulation is 1.2% (inactive) in [1] (at 10 µM) and -0.2% in experiment [1] (stimulation, at 2 µM). For the same compound, the insulin secretion stimulation in experiment [2] is 1.9% (inactive). Further, in experiment [3], the viability decrease is -9.8% (inactive). Further, the tube area decrease in experiment [4] is -5.2% (inactive). In addition, the GLP1 secretion stimulation in experiment [5] is -5.3% (inactive). Also, the inhibition of viability in [6] is -9.4% (inactive). The viability decrease (inhibition) is 7.8% (active) in experiment [7] and -9.8% (inactive) in experiment [8].
Take `CC1(C)S[C@@H]2[C@H](NC(=O)C(c3ccccc3)S(=O)(=O)O)C(=O)N2[C@H]1C(=O)O` (some centres not stated): the nuclear beta-catenin stimulation in experiment [1] (at 10 µM) was 1.3% (inactive); in experiment [1] (stimulation, at 2 µM) it was 1.4%. The insulin secretion stimulation in experiment [2] was -0.05% (inactive). For the same compound, the viability decrease in [3] was 5.8% (inactive). For the same compound, in [4], the tube area decrease is -2.3% (inactive). Further, the GLP1 secretion stimulation in experiment [5] was 3.6% (inactive). Besides, in experiment [6], the inhibition of viability was 1.3% (inactive). Besides, the figures for the viability decrease (inhibition) in experiment [7] and in [8] were -0.2% (inactive) and -1.8% (inactive), respectively.
As for `CCCCCCCCCCCCCCCC[N+](C)(C)CC`, the nuclear beta-catenin stimulation in [1] (at 10 µM) is 13.3% (inactive); in experiment [1] (stimulation, at 2 µM), 9.2%. In experiment [2], the insulin secretion stimulation was 0.7% (inactive). Besides, in [3], the viability decrease was 99% (active). Also, in [4], the tube area decrease was 106% (active). In addition, the GLP1 secretion stimulation in experiment [5] is 20.2% (active). Also, the inhibition of viability in experiment [6] was 99.1% (active). The viability decrease (inhibition) in experiment [7] was 102% (active); in experiment [8], 101% (active).
Consider `CCCCCN=C(N)N/N=C/c1c[nH]c2ccc(OC)cc12`, for which the nuclear beta-catenin stimulation in [1] (at 10 µM) is -2.1% (inactive); in experiment [1] (stimulation, at 2 µM), 5.8%. The insulin secretion stimulation in experiment [2] was 57.5% (active). Moreover, the viability decrease in [3] was 118% (active). Further, the tube area decrease in experiment [4] is 111% (active). The GLP1 secretion stimulation in [5] is 53.2% (active). For the same compound, the inhibition of viability in experiment [6] was 125% (active). Further, the viability decrease (inhibition) in [7] is 159% (active); in experiment [8] it was 102% (active). Moreover, the inhibition in experiment [9] was -7.67% (inactive). The mean signal in [15] was 250 (inactive). The red/green cell ratio (normalised) in experiment [10] is 1.12 (inactive). In addition, the normalised cell number worked out at 0.96 in experiment [10] (setting [19]) and 1.08 in experiment [10] (setting [20]). Further, the results for the z-score in [12] (setting [21]) and in experiment [12] (setting [22]) were 0.364 (inactive) and 1.74, respectively. Besides, the remaining NAD in [13] was 10 nM (inactive). For the same compound, the luciferase signal in experiment [14] was 68 AU (inactive).
Take `CN1C(C(=O)Nc2ccccn2)=C(O)c2ccccc2S1(=O)=O`: the nuclear beta-catenin stimulation in experiment [1] (at 10 µM) is 6.3% (inactive); in [1] (stimulation, at 2 µM), 0.5%. In experiment [2], the insulin secretion stimulation was -2.9% (inactive). The viability decrease in experiment [3] is -12.7% (inactive). Moreover, the tube area decrease in experiment [4] was 3.1% (inactive). For the same compound, the GLP1 secretion stimulation in experiment [5] is 1.4% (inactive). Moreover, the inhibition of viability in experiment [6] is -10.9% (inactive). Further, the viability decrease (inhibition) was 15.6% (inactive) in experiment [7] and 12.8% (inactive) in experiment [8]. In experiment [9], the inhibition is 7.63% (inactive). Moreover, the mean signal in experiment [15] was 261 (inactive). Besides, in experiment [10], the red/green cell ratio (normalised) is 1.3 (inactive). Also, the normalised cell number in [10] (setting [19]) was 0.96; in [10] (setting [20]), 1.24. Also, the z-score in experiment [12] (setting [21]) was -0.176 (inactive) and -0.255 (inactive) and -0.0452 (inactive); in experiment [12] (setting [22]) it was 0.725 and -0.177 and -0.896. Besides, the remaining NAD in experiment [13] was 10 nM (inactive). Besides, in experiment [14], the luciferase signal is 56 AU (inactive). Also, the log fold change Tl+ flux in [16] is 0.0868 (inactive); in [17], 0.0287 (inactive); in experiment [18] it was 0.0109 (inactive).
